In PubChem BioAssay (NCATS):
Results filed as inconclusive are left out. Where a call stands in place of a potency, no number is given. A number with no mark means an inactive call. Activity calls are given as the source filed them. Calls follow the shape of the dose curve; as a rule, active = well fitted curve in the direction sought with a large enough effect; inconclusive = small, poorly fitted or top-dose-only effect, or another doubt; inactive = no such curve, though single readings can be large; an effect the other way counts as inactive or inconclusive.

Legend:
[1] = molecular target: Rap guanine nucleotide exchange factor 3 (Homo sapiens) (UniProt O95398); assay: Confirmatory qHTS for antagonist of cAMP-regulated guanine nucleotide exchange factor 3 (EPAC1) (AID 1645880); conditions: EPAC1 Rap1B-BODIPY-GDP exchange, fluorescence; activity, negative = inhibition: at 115 µM (top of the series); also: nearly all actives have a fitted effect of over 55% in size; also: potency is read from the fitted curve at half-maximal effect
Chain of Rap guanine nucleotide exchange factor 3 (Homo sapiens) (O95398 whole entry, looked up): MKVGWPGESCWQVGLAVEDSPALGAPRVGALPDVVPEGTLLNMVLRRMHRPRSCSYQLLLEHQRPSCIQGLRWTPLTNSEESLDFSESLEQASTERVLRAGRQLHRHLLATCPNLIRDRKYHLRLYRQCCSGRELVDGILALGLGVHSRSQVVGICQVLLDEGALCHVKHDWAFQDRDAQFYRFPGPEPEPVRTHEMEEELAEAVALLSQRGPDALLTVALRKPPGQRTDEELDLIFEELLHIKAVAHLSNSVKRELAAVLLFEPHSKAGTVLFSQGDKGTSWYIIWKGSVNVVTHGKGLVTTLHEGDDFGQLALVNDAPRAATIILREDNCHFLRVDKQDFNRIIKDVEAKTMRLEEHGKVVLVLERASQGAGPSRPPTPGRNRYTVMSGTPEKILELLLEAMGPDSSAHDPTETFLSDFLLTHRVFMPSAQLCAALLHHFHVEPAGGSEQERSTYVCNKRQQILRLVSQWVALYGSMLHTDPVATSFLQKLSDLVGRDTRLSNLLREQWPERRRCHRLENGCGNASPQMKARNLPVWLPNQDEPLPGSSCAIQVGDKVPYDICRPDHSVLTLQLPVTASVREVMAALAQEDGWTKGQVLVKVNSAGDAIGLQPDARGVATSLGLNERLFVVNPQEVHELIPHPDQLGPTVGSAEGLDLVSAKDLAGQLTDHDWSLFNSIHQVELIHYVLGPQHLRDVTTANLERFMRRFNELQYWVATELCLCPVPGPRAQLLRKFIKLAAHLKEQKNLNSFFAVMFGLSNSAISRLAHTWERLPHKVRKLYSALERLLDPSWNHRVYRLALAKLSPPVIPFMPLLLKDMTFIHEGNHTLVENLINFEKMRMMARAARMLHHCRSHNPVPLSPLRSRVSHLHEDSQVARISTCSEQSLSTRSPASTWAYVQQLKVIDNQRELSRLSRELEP
Procedure, shortened: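 Released BODIPY-GDP fluoresces less than Rap1-bound BODIPY-GDP; the signal is followed at 480/540 nm at 5-min intervals over 30 min, after 5 min at room temperature. Reactions contain 100 nM EPAC1, 250 nM RAP1B-BODIPY-GDP and 50 uM GDP; results are normalized to ATA and DMSO.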

[2] = molecular target: Rap guanine nucleotide exchange factor 4 (Homo sapiens) (UniProt Q8WZA2); assay: Confirmatory qHTS for agonist of cAMP-regulated guanine nucleotide exchange factor 4 (EPAC2) (AID 1645884);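 also: nucleotide exchange releases bodipy-GDP from Rap1 and this lowers its fluorescence; nearly all actives have a fitted effect of over 65% in size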
Chain of Rap guanine nucleotide exchange factor 4 (Homo sapiens) (Q8WZA2 whole entry, looked up): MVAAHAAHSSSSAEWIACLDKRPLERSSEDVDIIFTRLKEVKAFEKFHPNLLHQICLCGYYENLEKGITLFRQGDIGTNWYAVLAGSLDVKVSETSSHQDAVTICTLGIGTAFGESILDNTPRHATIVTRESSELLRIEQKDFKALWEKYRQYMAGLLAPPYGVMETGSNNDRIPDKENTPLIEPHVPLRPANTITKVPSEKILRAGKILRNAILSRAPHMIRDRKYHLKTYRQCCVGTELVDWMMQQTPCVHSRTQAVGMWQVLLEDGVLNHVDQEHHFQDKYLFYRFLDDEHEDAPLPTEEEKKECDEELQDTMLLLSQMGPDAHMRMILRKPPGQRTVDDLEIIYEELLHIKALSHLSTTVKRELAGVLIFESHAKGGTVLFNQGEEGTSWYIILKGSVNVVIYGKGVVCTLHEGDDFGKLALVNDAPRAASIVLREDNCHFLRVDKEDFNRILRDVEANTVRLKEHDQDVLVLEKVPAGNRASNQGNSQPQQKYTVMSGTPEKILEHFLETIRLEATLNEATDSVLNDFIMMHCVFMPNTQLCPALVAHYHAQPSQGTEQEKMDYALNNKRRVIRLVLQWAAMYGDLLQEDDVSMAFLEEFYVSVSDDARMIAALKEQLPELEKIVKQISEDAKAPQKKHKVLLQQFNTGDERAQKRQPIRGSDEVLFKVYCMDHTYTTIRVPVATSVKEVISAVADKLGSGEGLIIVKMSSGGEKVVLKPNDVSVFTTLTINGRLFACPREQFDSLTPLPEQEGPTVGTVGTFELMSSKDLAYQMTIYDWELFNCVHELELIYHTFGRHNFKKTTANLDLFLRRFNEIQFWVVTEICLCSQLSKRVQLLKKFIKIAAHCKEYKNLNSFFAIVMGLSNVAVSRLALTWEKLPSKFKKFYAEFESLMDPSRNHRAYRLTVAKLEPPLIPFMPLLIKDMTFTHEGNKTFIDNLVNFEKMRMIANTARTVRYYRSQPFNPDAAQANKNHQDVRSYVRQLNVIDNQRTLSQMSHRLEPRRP

[3] = molecular target: Rap guanine nucleotide exchange factor 3 (Homo sapiens) (UniProt O95398); assay: Counterscreen qHTS for agonist of cAMP-regulated guanine nucleotide exchange factor 3 (EPAC1) (AID 1645889); also: nearly all actives have a fitted effect of over 40% in size; also: potency is read from the fitted curve at half-maximal effect
Procedure, shortened: (§1)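 Measured: fluorescence of BODIPY-GDP bound to Rap1B, which falls as exchange proceeds. Conditions include 50 uM competing GDP, 5 and 30 min reads, and a later cAMP challenge for antagonist detection.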

[4] = molecular target: Rap guanine nucleotide exchange factor 3 (Homo sapiens) (UniProt O95398); assay: Counterscreen qHTS for antagonist of cAMP-regulated guanine nucleotide exchange factor 3 (EPAC1) (AID 1645888); also: potency is read from the fitted curve at half-maximal effect
Procedure, shortened: as §1

[5] = molecular target: Rap guanine nucleotide exchange factor 4 (Homo sapiens) (UniProt Q8WZA2); assay: Confirmatory qHTS for antagonist of cAMP-regulated guanine nucleotide exchange factor 4 (EPAC2) (AID 1645885); also: nearly all actives have a fitted effect of over 25% in size; also: potency is read from the fitted curve at half-maximal effect
[6] = molecular target: Tumor susceptibility gene 101 protein (Homo sapiens) (UniProt Q99816); assay: qHTS Assay for Iinhibitors of HIV-1 Budding by Blocking the Interaction of PTAP/TSG101: Hit Validation (AID 651600); also: potency is read from the fitted curve at half-maximal effect; nearly all actives have a fitted effect of over 70% in size
Chain of Tumor susceptibility gene 101 protein (Homo sapiens) (Q99816 whole entry, looked up, the tested form may be a part): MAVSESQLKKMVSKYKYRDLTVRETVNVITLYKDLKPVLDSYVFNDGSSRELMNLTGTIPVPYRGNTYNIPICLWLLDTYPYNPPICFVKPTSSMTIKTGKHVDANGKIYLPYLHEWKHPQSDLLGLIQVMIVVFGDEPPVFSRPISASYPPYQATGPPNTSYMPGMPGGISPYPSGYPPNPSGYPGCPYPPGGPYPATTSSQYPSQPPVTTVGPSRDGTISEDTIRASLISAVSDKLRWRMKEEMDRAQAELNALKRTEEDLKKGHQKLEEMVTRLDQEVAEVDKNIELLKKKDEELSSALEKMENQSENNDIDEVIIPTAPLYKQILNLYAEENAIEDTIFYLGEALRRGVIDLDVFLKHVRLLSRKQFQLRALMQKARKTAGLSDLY
Procedure, shortened: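 Displacement of a FITC-labeled PTAP-motif peptide (50 nM) from the Tsg101 binding domain (10 uM) was monitored by fluorescence polarization after a 20 min room-temperature incubation.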

Structure (SMILES) | Potency [1] | Potency [2] | Potency [3] | Potency [4] | Potency [5] | activity change, negative = inhibition [4] | Potency [6]
Cc1cc([N+](=O)[O-])c2[nH]c(C(=O)N/N=C/c3ccccc3C(=O)O)c(-c3ccccc3)c2c1 | 67.5 µM (active) | inactive | inactive | – | – | – | –
O=C1c2ccccc2-c2onc3c(Br)cc(NC4CCCCC4)c1c23 | inactive | inactive | inactive | inactive | – | – | –
COc1ccccc1C(=O)Oc1ccc2c(c1)O/C(=C\c1ccncc1)C2=O | inactive | – | 35.5 µM (active) | inactive | 84.9 µM (active) | – | –
Cc1ccc(N=Cc2c(O)n(-c3nccs3)c(=O)c3ccccc23)c(C)c1 | inactive | – | – | – | inactive | 7.45% [at 30.8 µM] | –
O=C(NCCOc1ccccc1F)c1ccccc1SCc1ccc(F)cc1 | inactive | – | inactive | inactive | 10.7 µM (active) | – | –
Cc1ccc(-c2nc3ccc(C)cn3c2CC2CCCCC2)cc1 | inactive | – | – | inactive | inactive | – | –
O=S(=O)(c1ccc(Cl)c2ccccc12)N1CCCC1 | inactive | – | inactive | inactive | inactive | – | –
CNC(=O)c1csc(Cc2c(Cl)sc3ccc(Cl)cc23)n1 | inactive | – | – | inactive | inactive | – | –
COc1ccccc1N1CCN(C(=O)c2ccc(S(=O)(=O)N3CCCC3)cc2)CC1 | inactive | – | inactive | inactive | inactive | – | –
N=C1/C(=C\c2coc3ccccc3c2=O)C(=O)N=C2SC=CN12 | inactive | – | – | – | inactive | 46.8% [at 30.8 µM] | –
CC(C)CC1=NN2C(=N)/C(=C\c3coc4ccccc4c3=O)C(=O)N=C2S1 | inactive | – | 12.6 µM (active) | – | inactive | 51.1% [at 30.8 µM] | –
CCOC(=O)c1cc(C)sc1NC(=O)CSC1=NCCS1 | inactive | – | – | inactive | inactive | – | –
COc1ccc2c(c1)C(=O)CCC2c1ccccc1 (centres undefined) | inactive | – | – | inactive | inactive | – | –
COc1ccc(C(=O)Nc2nc(-c3ccc(OC)cc3)c(-c3ccc([N+](=O)[O-])cc3)s2)cc1 | inactive | – | 63.1 µM (active) | inactive | inactive | – | –
O=C1C=C(c2c(O)ccc3ccccc23)c2ccccc2C1=O | 67.5 µM (active) | – | 35.5 µM (active) | inactive | 47.8 µM (active) | – | –
CCOC(=O)c1ccc2[nH]cc(C(C)=O)c(=O)c2c1 | inactive | – | – | inactive | inactive | – | –

Structure (SMILES) | Potency [1] | Potency [2] | Potency [3] | Potency [4] | Potency [5] | activity change, negative = inhibition [4] | Potency [6]
COc1cccc(/C(O)=C/c2nc3ccc(C(=O)NCCc4cccc(C)c4)cc3[nH]c2=O)c1 | inactive | – | inactive | inactive | inactive | – | –
CCN(CC)c1ccc(C=C2SC(=S)NC2=O)cc1 | inactive | – | – | inactive | 84.9 µM (active) | – | –
CN(C(=O)c1cc2c(cc1Br)OCO2)c1cccc2ccccc12 | inactive | – | – | inactive | inactive | – | –
Oc1ccc(N=Cc2sc3ccccc3c2Cl)cc1 | inactive | – | inactive | inactive | inactive | – | –
Cc1ccc(S(=O)(=O)/N=C2\C=C(NS(=O)(=O)c3ccccc3)C(=O)c3ccccc32)cc1 | 26.9 µM (active) | – | inactive | inactive | 16.9 µM (active) | – | –
CCN1C(=O)C(=CC=CN(C)c2ccccc2)SC1=S | inactive | – | 11.2 µM (active) | – | inactive | 12.2% [at 30.8 µM] | –
CCN1CCN(c2ccc(S(=O)(=O)N3CCCCC3)cc2NC(=O)c2cccc(OC(F)F)c2)CC1 | inactive | – | inactive | inactive | inactive | – | –
COc1ccc(NC(=O)NS(=O)(=O)c2ccc(C)cc2)cn1 | inactive | – | 63.1 µM (active) | inactive | inactive | – | –
O=C1CC2(CCN(S(=O)(=O)c3ccccc3F)CC2)Oc2ccccc21 | inactive | – | 10 µM (active) | inactive | inactive | – | –
N#Cc1cc(Br)ccc1N=C1CCCN1c1ccccc1 | inactive | – | inactive | inactive | 3.01 µM (active) | – | –
CC1CC1c1ccc(/C=C(\C#N)C(=O)Nc2cc(Cl)ccc2Cl)o1 (centres undefined) | inactive | – | inactive | inactive | inactive | – | –
CN1C(=O)c2cccc3c(N)ccc(c23)C1=O | inactive | – | 10 µM (active) | inactive | inactive | – | 5.8 µM (active)
CC1=CC2=NC(=O)/C(=C/c3coc4ccccc4c3=O)C(=N)N2O1 | inactive | – | 39.8 µM (active) | inactive | 75.7 µM (active) | – | –
CC(=O)CCc1oc2c([N+](=O)[O-])cccc2c1-c1ccc(C)o1 | inactive | – | – | inactive | inactive | – | –
CCN1CCc2c(sc(NC(=O)Nc3ccc(Cl)c(Cl)c3)c2C(N)=O)C1 | inactive | – | 112 µM (active) | 100 µM (active) | 84.9 µM (active) | – | –
